About 79,000 compounds went through this panel and 15% of them were active in at least one assay; those are over-represented in the sample as a whole. A number with no mark means an inactive call. Activity calls are given as the source filed them. Cut-off read from the data, not from the text of the source: active = growth inhibition above about 70%; inactive = the rest.

The first assay can be described thus: NCI Yeast Anticancer Drug Screen. Data for the CLN2oe strain (AID 163).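 Note: 0% = growth of vehicle-only control cultures.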 The following applies: S. cerevisiae CLN2oe strain, at 11.0 µM, active compounds read high. The essentials:
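Yeast cells carrying a defined cell-cycle control alteration were exposed to test compounds. Growth inhibition was scored against vehicle-treated control cultures.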
In the case of `CS(=O)(=O)SCc1ccc([N+](=O)[O-])cc1`, the growth inhibition is 57%.
With `Cc1csc(=S)n1OC(=O)NC1CCCCC1`, the growth inhibition was 100% (active).
Still for that read-out and setting: the result for `CCOc1ccc(NC(=O)C2=C(C)NC(C)=C(C(=O)Nc3ccc(OCC)cc3)C2c2cccc([N+](=O)[O-])c2)cc1` reads -7%; that for `CC(C)(C)N=C(NO)c1ccccc1`, -2%; that for `CCCCC/C(=C(\C#N)C(=O)OCC)c1ccccc1`, -5%.
Same read-out and setting: next, `O=C(NCCCl)Sc1ccc(Cl)cc1`: -2%; `O=C1Nc2ccc(Br)cc2C1=Nc1ccc2c(c1)OCO2`: 16%.
Regarding `CCC(C)OC(=O)Nc1ccc(C)c(NC(=O)OC(C)CC)c1` (stereo not drawn), the growth inhibition was 7%.
In the case of `O=C(O)c1cc2ccc(Cl)cc2c(O)c1C1=CCCCC1`, the growth inhibition was 4%.
As for `CN(C)Cc1cc(N=Nc2ccc(Cl)cc2)ccc1OC(=O)c1ccccc1`, the growth inhibition is 1%.
`CN1CCN(C(=O)/C=C/C(=O)c2ccccc2)CC1`: the growth inhibition is 15%.
Still for that read-out and setting: next, `CCCC/C=C/C(C)(C(=O)OCC)C(=O)OCC`: -8%; `Cc1nc(-c2cc3cc([N+](=O)[O-])ccc3oc2=O)cs1`: 8%; `Cc1nc2ccccc2nc1NNc1ccccc1`: 10%.
Turning to `CN(C)[C@@H]1C(=O)C(C(N)=O)=C(O)[C@@]2(O)C(=O)C3=C(O)c4c(O)cccc4C[C@H]3C[C@@H]12`, the growth inhibition is 27%.
Regarding `COc1ccc(NC(=O)CC2SC(=Nc3ccccc3C)NC2=O)c([N+](=O)[O-])c1` (stereo not drawn), the growth inhibition was 0%.
Same read-out and setting: next, `COc1cc(O)c2c(c1O)C(=O)c1cc(C)ncc1C2=O`: 5%.
Consider `CSc1nnc(SC)nn1`, for which the growth inhibition is 15%.
For `COc1cc(/C=C2\CCC/C(=C\c3ccc(O)c(OC)c3)C2=O)ccc1O`, the growth inhibition is -7%.
Turning to `CN(C)CCNC(=O)c1cccc2cc([N+](=O)[O-])ccc12`, the growth inhibition was 43%.
As for `CCC(C)(C)c1ccc(Oc2cccc(C(=O)O)c2)cc1`, the growth inhibition is 24%.
With `CCCCCCSc1ncnc2[nH]ncc12`, the growth inhibition is 3%.
On to `CC(=O)Nc1ccc(/C=C/[N+](=O)[O-])cc1`, for which the growth inhibition was 3%.
`CCOC(=O)c1[nH]n(-c2ccccc2)c(=O)c1C=NC(=S)C(N)=S`: the growth inhibition was 2%.
Still for that read-out and setting: next, `CCCC(O)C1CC(C(C)C)CCC1C` (stereo not drawn): 5%; `O=[n+]1c2ccccc2n([O-])c2cc(Br)ccc21`: 38%.
As to `CN(C)CCNC(=O)c1cccc2c1Oc1c(cccc1[N+](=O)[O-])O2`, the growth inhibition was 20%.
Turning to `Nc1ncc(-c2ccc(Br)cc2)s1`, the growth inhibition is -7%.
Take `Cc1cc2cc3cc(C)c(N)cc3nc2cc1N`: the growth inhibition was 17%.
On to `CC12C(=O)OC(=O)C(c3ccccc31)c1ccccc12`, for which the growth inhibition is -10%.
Same read-out and setting: the result for `c1ccc2c(OCC3CO3)cccc2c1` (stereo not drawn) reads -2%.
`CCOC(=N)c1ccc(O)c(OC)c1`: the growth inhibition is 1%.
As for `Nc1cc(N)c(N=Nc2cccc3c(S(=O)(=O)O)cccc23)cc1N=Nc1cc([N+](=O)[O-])ccc1O`, the growth inhibition is -4%.
Take `COC(=O)Oc1cc(Cl)c(Cl)cc1Cl`: the growth inhibition is -7%.
Regarding `O=C(O)C1CC(c2ccccc2)=NN1c1ccccc1` (stereo not drawn), the growth inhibition was 22%.
Still for that read-out and setting: next, `COc1cc([C@@H]2c3cc4c(cc3[C@@H](Nc3ccc(NC(=O)c5cc([N+](=O)[O-])cn5C)cc3)[C@H]3COC(=O)[C@H]23)OCO4)cc(OC)c1O`: 44%; `O=C(O)c1ccccc1/C=N/N=C1c2ccccc2-c2ccccc21`: 0%.
For the compound `O=C1CC(=O)c2ccccc21`, the growth inhibition was 3%.
Turning to `Nc1ncnc2c1ncn2C1OC(CO)CC1O` (stereo not drawn), the growth inhibition was 27%.

The assay is the same for the next values; noted with them: S. cerevisiae CLN2oe strain, at 33.0 µM, active compounds read high.
Consider `CS(=O)(=O)SCc1ccc([N+](=O)[O-])cc1`, for which the growth inhibition is 98% (active).
In the case of `Cc1csc(=S)n1OC(=O)NC1CCCCC1`, the growth inhibition was 100% (active).
`CCOc1ccc(NC(=O)C2=C(C)NC(C)=C(C(=O)Nc3ccc(OCC)cc3)C2c2cccc([N+](=O)[O-])c2)cc1`: the growth inhibition is 4%.
With `CC(C)(C)N=C(NO)c1ccccc1`, the growth inhibition was -4%.
Same read-out and setting: the result for `CCCCC/C(=C(\C#N)C(=O)OCC)c1ccccc1` reads -4%; that for `O=C(NCCCl)Sc1ccc(Cl)cc1`, 9%; that for `O=C1Nc2ccc(Br)cc2C1=Nc1ccc2c(c1)OCO2`, 17%.
As for `CCC(C)OC(=O)Nc1ccc(C)c(NC(=O)OC(C)CC)c1` (stereo not drawn), the growth inhibition is 22%.
With `O=C(O)c1cc2ccc(Cl)cc2c(O)c1C1=CCCCC1`, the growth inhibition was 40%.
Take `CN(C)Cc1cc(N=Nc2ccc(Cl)cc2)ccc1OC(=O)c1ccccc1`: the growth inhibition is 0%.
Same read-out and setting: next, `CN1CCN(C(=O)/C=C/C(=O)c2ccccc2)CC1`: 36%; `CCCC/C=C/C(C)(C(=O)OCC)C(=O)OCC`: -1%.
In the case of `Cc1nc(-c2cc3cc([N+](=O)[O-])ccc3oc2=O)cs1`, the growth inhibition was 20%.
`Cc1nc2ccccc2nc1NNc1ccccc1`: the growth inhibition is 18%.
Take `CN(C)[C@@H]1C(=O)C(C(N)=O)=C(O)[C@@]2(O)C(=O)C3=C(O)c4c(O)cccc4C[C@H]3C[C@@H]12`: the growth inhibition is 98% (active).
The same measure, in the same setting: next, `COc1ccc(NC(=O)CC2SC(=Nc3ccccc3C)NC2=O)c([N+](=O)[O-])c1` (stereo not drawn): -6%.
The same measure, in the same setting: the result for `COc1cc(O)c2c(c1O)C(=O)c1cc(C)ncc1C2=O` reads 10%; that for `CSc1nnc(SC)nn1`, 31%; that for `COc1cc(/C=C2\CCC/C(=C\c3ccc(O)c(OC)c3)C2=O)ccc1O`, -5%.
Same read-out and setting: the result for `CN(C)CCNC(=O)c1cccc2cc([N+](=O)[O-])ccc12` reads 56%.
Regarding `CCC(C)(C)c1ccc(Oc2cccc(C(=O)O)c2)cc1`, the growth inhibition was 84% (active).
For `CCCCCCSc1ncnc2[nH]ncc12`, the growth inhibition was -4%.
With `CC(=O)Nc1ccc(/C=C/[N+](=O)[O-])cc1`, the growth inhibition was 10%.
As for `CCOC(=O)c1[nH]n(-c2ccccc2)c(=O)c1C=NC(=S)C(N)=S`, the growth inhibition is 35%.
Consider `CCCC(O)C1CC(C(C)C)CCC1C` (stereo not drawn), for which the growth inhibition was 4%.
The same measure, in the same setting: next, `O=[n+]1c2ccccc2n([O-])c2cc(Br)ccc21`: 99% (active); `CN(C)CCNC(=O)c1cccc2c1Oc1c(cccc1[N+](=O)[O-])O2`: 6%; `Nc1ncc(-c2ccc(Br)cc2)s1`: 90% (active).
Regarding `Cc1cc2cc3cc(C)c(N)cc3nc2cc1N`, the growth inhibition was 46%.
On the same count and under the same terms, the result for `CC12C(=O)OC(=O)C(c3ccccc31)c1ccccc12` reads -11%; that for `c1ccc2c(OCC3CO3)cccc2c1` (stereo not drawn), 2%; that for `CCOC(=N)c1ccc(O)c(OC)c1`, -3%.
Same read-out and setting: next, `Nc1cc(N)c(N=Nc2cccc3c(S(=O)(=O)O)cccc23)cc1N=Nc1cc([N+](=O)[O-])ccc1O`: -7%.
In the case of `COC(=O)Oc1cc(Cl)c(Cl)cc1Cl`, the growth inhibition is -6%.
On the same count and under the same terms, next, `O=C(O)C1CC(c2ccccc2)=NN1c1ccccc1` (stereo not drawn): 29%; `COc1cc([C@@H]2c3cc4c(cc3[C@@H](Nc3ccc(NC(=O)c5cc([N+](=O)[O-])cn5C)cc3)[C@H]3COC(=O)[C@H]23)OCO4)cc(OC)c1O`: 58%.
The same measure, in the same setting: next, `O=C(O)c1ccccc1/C=N/N=C1c2ccccc2-c2ccccc21`: -5%; `O=C1CC(=O)c2ccccc21`: 1%.
Turning to `Nc1ncnc2c1ncn2C1OC(CO)CC1O` (stereo not drawn), the growth inhibition was 47%.
